Rows were chosen to be rich in hits. Some 4.7% of all compounds tested hit in one or more screens of this group.
ATXN viability: viability counter-screen for ATXN expression inhibitors; S2 cells (HEK-293 line with an ATXN2-luciferase reporter) viability, CellTiter-Fluor protease fluorescence, 24 h; Potency, µM (doses to about 56.7 µM), usual class: cytotoxic; hit rate 0.49% among 400,000; AID 651635; also: potency is read from the fitted curve at half-maximal effect; nearly all actives have a fitted effect of over 40% in size
HepG2 viability: counter-screen for TGF-b inhibitors: cytotoxicity in HepG2 cells; hit rate 0.76% among 410,000; Potency, µM (doses to about 46.1 µM), inactives show top-dose activity change, negative = cytotoxicity, actives largely listed as cytotoxic; HepG2 CAGA-GFP viability, ATP luminescence, 18 h; AID 588856; also: potency is read from the fitted curve at half-maximal effect
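CellTiter-Glo luminescence gave cytotoxicity after 18 hours at 37 degrees C. The cells were HepG2 CAGA-GFP in 1% FBS DMEM, stimulated with 500 pg/mL TGF-beta after compound addition. %Activity was normalised to no-cell wells (complete cell-killing) and DMSO (no toxicity), and curves were fitted and classified.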
D3 ag: activates the human D3 dopamine receptor. D3R DiscoveRx beta-arrestin cells, luminescence, 90 min. max activation, %. hit rate 0.58% among 410,000. AID 652048; in the data active = max activation above about 30%; also: 0% is about no effect
Target sequence (P35462 whole entry, looked up): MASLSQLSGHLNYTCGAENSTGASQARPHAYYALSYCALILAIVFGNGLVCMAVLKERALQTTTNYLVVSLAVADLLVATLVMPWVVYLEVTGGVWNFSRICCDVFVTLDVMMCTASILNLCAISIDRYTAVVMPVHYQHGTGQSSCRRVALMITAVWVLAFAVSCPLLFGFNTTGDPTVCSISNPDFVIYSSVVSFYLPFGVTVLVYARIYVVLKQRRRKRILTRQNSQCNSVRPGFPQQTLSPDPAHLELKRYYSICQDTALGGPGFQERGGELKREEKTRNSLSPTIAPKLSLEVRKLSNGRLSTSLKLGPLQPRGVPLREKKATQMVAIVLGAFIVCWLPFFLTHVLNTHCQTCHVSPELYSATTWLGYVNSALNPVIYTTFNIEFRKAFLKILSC
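Agonist-mode cell screen: cells plated at 1500/well and incubated overnight at 37 °C, then exposed to library compounds for 90 min at 37 °C. Detection reagent was added for 30–60 min at room temperature, and luminescence was read.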
DRD3 antagonist: antagonists of human D3 dopamine receptor | hit rate 2.5% among 360,000 | D3R cells, DiscoveRx beta-arrestin luminescence, antagonist mode; stronger effect = lower value | max response, negative = inhibition, %; in the data active = max response below about -50%; inconclusive = no clear call, values can overlap the other calls; also: % is scaled to controls: 0 for no effect and ±100 for the full control effect
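Cells plated overnight at 1500 cells/well, then exposed to library compounds with dopamine controls for 90 minutes at 37 degrees C. DiscoveRx reagent added for 30–60 minutes at room temperature; luminescence read, quantitative HTS format.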
TGFb SMAD3 inh: TGF-b pathway inhibition; HepG2 CAGA-GFP TGF-b/SMAD3 reporter, GFP fluorescence, 18 h; TGF-beta stimulated, 500 pg/mL final; hit rate 1.2% among 410,000; Potency, µM (series often up to 46.1 µM), without a hit: at the highest dose activity, negative = inhibition, usual class: inhibitors; AID 588855; also: potency is read from the fitted curve at half-maximal effect; % is scaled to controls: 0 for no effect and ±100 for the full control effect; nearly all actives have a fitted effect of over 65% in size
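Inhibition was scored as loss of TGF-beta-induced (500 pg/mL final, 18 hours, 37 degrees C) GFP in HEPG2 cells carrying a CAGA-GFP reporter, in DMEM with 1% FBS. Well GFP was summed per cell; Activity was normalised to unstimulated and stimulated DMSO wells, then concentration-response fitting.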
ATXN2 expr inh: ATXN2 expression inhibition; hit rate 0.72% among 360,000; HEK-293 ATXN2-luciferase reporter, luminescence, 24 h; Potency, µM (titrated, usually from 57 µM), for inactives: at the top dose activity change, negative = inhibition, usual class: inhibitors; also: potency is read from the fitted curve at half-maximal effect; % is scaled to controls: 0 for no effect and ±100 for the full control effect; nearly all actives have a fitted effect of over 55% in size
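ATXN2-luciferase reporter cells (luciferase flanked by upstream and downstream ATXN2 gene portions) were treated 24 h at 37 °C with compounds at up to 57 uM. SteadyGlo luminescence gave expression; GF-AFC fluorescence gave viability.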
Active calls of the source: *; i = inactive; ? = inconclusive; / = no result given. Unless noted, calls follow the shape of the dose curve; as a rule, active = well fitted curve in the direction sought with a large enough effect; inconclusive = small, poorly fitted or top-dose-only effect, or another doubt; inactive = no such curve, though single readings can be large; an effect the other way counts as inactive or inconclusive.

SMILES	ATXN viability	HepG2 viability	D3 ag	DRD3 antagonist	TGFb SMAD3 inh	ATXN2 expr inh
CCCCOC(=O)c1c(C)oc2ccc(NS(=O)(=O)c3ccc4c5c(cccc35)C(=O)N4)cc12	i	-18.4%	4.0	-9.5	14.1µM*	?
Cc1ccc(C(=O)NCCN2C3=NC[C@H](C)N3C[C@H]2Cc2ccc(O)cc2)cc1Br	i	0.5%	-62.1	-58.3*	1.7%	?
CCCn1c(=O)c2sccc2n2c(CCCC(=O)Nc3ccc(Oc4ccc(Cl)cc4)cc3)nnc12	/	-28.8%	2.1	/	?	/
CC(C)NC(=O)c1cn(C2CCC(NC(=O)C(C)(C)C)CC2)nn1 (stereo unspecified)	i	/	/	/	/	/
COCCCNC(=O)c1ccc2c3c(onc13)-c1ccccc1C2=O	/	-106.6%	-29.5	?	3.16µM*	?
Cc1cccc(Cn2cccc2CNS(=O)(=O)c2ccc(Br)cc2)c1	?	-106.6%	0.0	/	15.8µM*	?
CCc1[nH]nc2c1C(c1cccnc1)C(C#N)=C(N)O2 (stereo unspecified)	i	-0.9%	-2.1	-21.2	-2.9%	-5.4%
O=C(N/N=C/c1ccccc1O)c1ccc2c(c1)OCO2	i	-13.2%	1.0	0.5	-25.6%	?
NC(=O)c1ccc(N(C(N)=O)c2c(F)cccc2F)nc1-c1ccc(F)cc1F	/	/	/	/	/	-16.8%
O=C(Nc1nc2c(s1)CCCC2)c1cc(-c2ccccc2)nc2ccccc12	?	15.6%	-8.0	-81.0*	-1.8%	-7.4%
Clc1cccc(-c2nc(-c3ccccn3)no2)c1	i	-36.4%	-5.9	0.5	?	12.6µM*
O=C(Nc1ccccc1)C1=C[C@H](c2csc3ccccc23)C[C@H](OCc2ccc(CO)cc2)O1	?	-20.5%	36.3*	3.7	?	-12.5%
Cc1ccc(F)cc1CNC(=O)c1sc2ncnc(NCC3CCCO3)c2c1C (stereo unspecified)	i	/	/	/	/	/
COc1ccc(CNC(=O)Cc2csc3nc(-c4ccc(F)cc4)cn23)cc1	?	-4.6%	-1.3	/	-5.3%	0.0%
Oc1ccc(Br)cc1CNc1cccc2cccnc12	i	-63.7%	-9.6	?	?	?
CCC(=O)OCCNc1cc(Sc2nccn2C)c2nonc2c1[N+](=O)[O-]	/	-124.4%	-16.5	-101.5*	11.2µM*	?
O=[N+]([O-])c1ccc(S(=O)Cc2ccccc2)c([N+](=O)[O-])c1 (stereo unspecified)	21.2µM*	-114.7%	-38.6	-101.9*	7.94µM*	?
CN(C(=O)/C=C/c1ccccc1)C1CCCCC1	i	11.2µM*	5.2	0.5	-10.9%	35.8%
CCSc1nc2ccccc2n1C(=O)/C=C/c1ccc(OC)c(OC)c1	8.91µM*	-51.7%	-1.2	-51.2*	?	7.94µM*
Cc1ccc(N=C(NO)c2nonc2N)c(C)c1	i	-4.0%	-7.6	-9.9	-5.2%	17.4%
Cc1ncc2c(c1CNC(=O)c1ccsc1)CCN(C(=O)c1c(F)cccc1Cl)C2	i	/	/	/	/	/
COc1ccc(NC(=O)c2c(C(=O)Nc3ccccc3)sc3nc(C)cc(=O)n23)cc1	?	-9.4%	5.2	/	0.9%	?
Fc1ccc(CN2CCN(c3ncccn3)CC2)cc1	i	5.1%	50.8*	-17.2	-2.5%	-5.5%
Cn1cc(S(=O)(=O)N2CCCCC2)cc1C(=O)NCc1ccc(Cl)cc1	/	0.2%	-1.5	/	?	/
Brc1cccc(-c2nnc(CN3CCN(c4ccccn4)CC3)o2)c1	i	-11.8%	22.4	/	-7.1%	10.9%
SMILES	ATXN viability	HepG2 viability	D3 ag	DRD3 antagonist	TGFb SMAD3 inh	ATXN2 expr inh
COc1ccc(NCc2cc3cc4c(cc3n(CC(=O)Nc3ccc(C)cc3)c2=O)OCO4)cc1	i	-25.0%	-8.2	/	-6.0%	-9.8%
Cc1ccc(C(=O)CSc2n[nH]c(-c3ccco3)n2)cc1C	i	-3.1%	-3.9	-18.9	-8.1%	-2.8%
COc1ccc(C(=O)C(CN2CCCC2)c2ccccc2)cc1 (stereo unspecified)	/	31.6µM*	-4.5	?	11.2µM*	?
CN(C)C=Nc1c(I)cc(I)c(CCC(=O)O)c1I	/	/	2.5	/	/	/
CCC(C)CCCCC(=O)N[C@@H](CCN)C(=O)NC(C(=O)N[C@H](CCN)C(=O)N[C@@H]1CCNC(=O)C([C@@H](C)O)NC(=O)[C@@H](CCN)NC(=O)[C@@H](CCN)NC(=O)[C@@H](CC(C)C)NC(=O)[C@H](Cc2ccccc2)NC(=O)[C@H](CCN)NC1=O)[C@@H](C)O (stereo partly specified)	/	/	/	/	/	3.1%
ICC[n+]1csc2ccccc21	/	-16.8%	/	/	16.6%	/
Cc1ccc2c(c1)cc(CN(C)Cc1nc(C)cs1)c(=O)n2C	i	/	/	/	/	/
Cc1cc(=O)[nH]c2nnc(SCC(=O)Nc3ccc(OC(F)(F)F)cc3)n12	/	-4.1%	46.7*	/	-6.2%	/
CCOC(=O)[C@H](CCc1ccccc1)N[C@@H](C)C(=O)N1CCCC1C(=O)O (stereo partly specified)	/	/	/	/	/	-5.7%
CCCCCCC(=O)N(O)C1CC(=O)N(Cc2ccccc2)C1=O (stereo unspecified)	i	-26.0%	-1.1	-4.6	10.6%	0.0%
O=C(Nc1cccc(CNCCc2c[nH]c3ccccc23)c1)c1ccccc1Cl	?	-79.4%	-12.7	-96.3*	?	/
CC(=O)Nc1ccc(N(CC(O)Cn2c3ccccc3c3ccccc32)S(=O)(=O)c2ccc(C)cc2)cc1 (stereo unspecified)	i	-48.6%	-13.1	-21.3	14.1µM*	?
C=CCSc1nc2ccccc2n1C(=O)/C=C/c1cc(OC)c(OC)c(OC)c1	3.55µM*	11.2µM*	-53.6	-60.9*	?	10µM*
O=C(NCC1CCN(Cc2ccc(F)cc2)CC1)C1CCCN(c2ncnc3c2nc2n3CCCCC2)C1 (stereo unspecified)	?	-51.9%	-11.0	5.3	12.6µM*	/
CCOc1cc(/C=C2\CCC/C(=C\c3cc(Cl)c(O)c(OCC)c3)C2=O)cc(Cl)c1O	15.8µM*	7.94µM*	-6.7	-15.6	5.01µM*	8.91µM*
CN1C(=O)c2ccccc2Sc2ccc(NC(=O)NCc3ccccc3Br)cc21	/	-48.5%	-4.0	/	?	/
c1ccc(CCCN2CCN(c3ccccn3)CC2)cc1	i	-27.3%	11.3	-62.5*	-13.9%	209.9%
CCc1ccc(Nc2n[n+](-c3ccccc3)c(-c3cccc(C)c3)s2)cc1	?	-34.6%	-6.2	-51.8*	?	-14.8%
O=C(CSc1nnc2c(Cl)cc(C(F)(F)F)cn12)N(Cc1ccccc1)Cc1ccccc1	i	11.2µM*	-0.3	-15.2	2.7%	-8.3%
O=C(NCCN1CCC(n2c(=O)[nH]c3ccccc32)CC1)c1ccncc1	i	/	-16.4	-107.0*	/	9.3%

Source: PubChem BioAssay
